Data reported in PubChem BioAssay AID485317 (Broad Institute, 2010).
The campaign covered roughly 290,000 compounds. About 11,000 (3.8%) were called active. What follows is part of a selection rich in actives, with near analogues and random picks from the rest. Values without a mark were called inactive.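 Rule for the calls: active = mean replicate inhibition above about 79%, with every replicate also reaching it (limit read from the data); inconclusive = only one of the two criteria met; inactive = mean below limit and not every replicate reaching it.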

These compounds were tested against FAD-linked sulfhydryl oxidase ALR (Homo sapiens) (UniProt P55789) (assay: ALR-catalysed DTT oxidation blockers – biochemical, H2O2 detection, HRP-luminol luminescence, single point, primary screen (AID 485317)). Details: purified ALR, stronger effect = higher value, concentration not given here.
FAD-linked sulfhydryl oxidase ALR (Homo sapiens), sequence (P55789 whole entry, looked up): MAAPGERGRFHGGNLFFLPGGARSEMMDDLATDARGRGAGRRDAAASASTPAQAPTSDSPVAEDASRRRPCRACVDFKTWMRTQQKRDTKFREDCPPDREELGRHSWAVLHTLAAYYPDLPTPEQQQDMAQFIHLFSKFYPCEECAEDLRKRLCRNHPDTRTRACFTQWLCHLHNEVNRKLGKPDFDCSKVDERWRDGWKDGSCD

Compared with Cc1ccc(Cc2nnc(SCC(=O)Nc3ccc(C)cc3C)[nH]c2=O)cc1, COc1ccc(CNc2nc3c(c(=O)[nH]c(=O)n3C)n2Cc2ccccc2)cc1 is higher in inhibition: -13.1% for the first, -2.89% for the second.

Compared with COc1ccccc1N(C)S(=O)(=O)c1ccc(Cl)c(C(=O)Nc2ccncc2)c1, COc1ccc2oc(-c3cccc(NC(=O)CSc4ccc(Cl)cc4)c3)nc2c1 is higher in inhibition: -13.7% for the first, -8.13% for the second.

First: Cc1ccc(OCC(=O)Oc2ccccc2[N+](=O)[O-])cc1
Second: COc1ccc(OCC(=O)Nc2cc(C)c(Cl)cc2OC)c([N+](=O)[O-])c1
The inhibition of the first is higher: 8.6% for the first, -2.93% for the second.

First: O=C(COc1cccnc1[N+](=O)[O-])Nc1ccc(Cl)cc1F
Second: CCCC(=O)OCC(=O)Nc1cc(Cl)ccc1[N+](=O)[O-]
The inhibition of the first is higher: -1.28% for the first, -5.98% for the second.

First: C=CCSc1nc2c(c(=O)[nH]c(=O)n2C)n1Cc1ccccc1
Second: CN(C(=O)COC(=O)c1ccc(Br)o1)c1c(N)n(Cc2ccccc2)c(=O)[nH]c1=O
The inhibition of the first is lower: -5.44% for the first, -5.35% for the second.

First: COC(=O)c1cccc(NC(=O)c2cccc(N3C(=O)CCC3=O)c2)c1
Second: Cn1c(CC(=O)NNC(=O)c2ccccc2F)nc2ccccc21
The inhibition of the first is higher: -1.61% for the first, -4.08% for the second.

Compared with CCN(CC(=O)Nc1ccccc1OC)C(=O)CC1CC2CCC1C2 (stereo not given), O=C(COC(=O)c1cccs1)Nc1ccccc1Cl is higher in inhibition: 1.64% for the first, 2.46% for the second.

First: O=S(=O)(O)Oc1c[nH]c2ccccc12
Second: CCCC(=O)N1CCc2[nH]c3ccccc3c2C1
The inhibition of the first is higher: -3.63% for the first, -30.4% for the second.

Compared with CC1(c2ccccc2)NC(=O)N(CC(=O)Nc2cc(Cl)ccc2N2CCOCC2)C1=O (stereo not given), O=C(NN=Cc1ccc(N2CCOCC2)cc1)c1cc2ccccc2cc1O is lower in inhibition: 13.2% for the first, 11.6% for the second.

First: N#CC1(NC(=O)COC(=O)Cc2n[nH]c(=O)c3ccccc23)CCCCC1
Second: CCOC(=O)c1cnc2nc(SCc3ccccc3Cl)[nH]n2c1=O
The inhibition of the first is lower: -18.6% for the first, 32.6% for the second.

Compared with Fc1ccc(NC(=S)N2CCc3[nH]c4ccccc4c3C2)cc1, Cc1nc2c(-c3ccc(F)cc3)c(C)nn2c(C)c1CCC(=O)N1CCN(c2ccccn2)CC1 is lower in inhibition: 3.4% for the first, -13.5% for the second.

First: Cc1c(C)n2c(SCC(=O)NC3CCCC3)nnc2[nH]c1=O
Second: Cc1ccc(C(=O)NCC(=O)NC2CC2)cc1
The inhibition of the first is higher: 2.18% for the first, 0.292% for the second.

Compared with COc1cc(OC)cc(-c2c(-c3cccs3)c3cc(-c4ccc(OC)cc4F)ccc3n2C)c1, COc1ccc(CNc2nc(NCc3ccc(OC)cc3)c3ncn(C4CCCC4)c3n2)cc1 is higher in inhibition: -3.91% for the first, 2.44% for the second.

Going from Cc1ccc(-c2n[nH]c(=S)n2/N=C/c2cc3c(cc2[N+](=O)[O-])OCO3)cc1 to Cc1ccc(S(=O)(=O)N/N=C\c2cc3c(cc2[N+](=O)[O-])OCO3)cc1, the inhibition rises from -5.58% to -3.17%.

First: COc1ccc(/C=N/Nc2cc(N3CCOCC3)nc(C)n2)c(OC)c1
Second: C(=N/Nc1cc(N2CCOCC2)nc(N2CCOCC2)n1)/c1ccccc1
The inhibition of the first is lower: 32.1% for the first, 34.6% for the second.

Going from CCOc1ccc(C(=O)Nc2cc(Cl)ccc2-n2cncn2)cc1OC to CCC(CO)Oc1cc(NC(=O)c2cccc(F)c2)c2ncn(C(C)C)c2c1 (stereo not given), the inhibition falls from -4.75% to -32.8%.

First: COC(=O)CSc1nc(C)c2ccc(OC)cc2n1
Second: COc1ccc([C@H]2CC(=O)C=C(c3ccc(CO)cc3)C2)cc1
The inhibition of the first is lower: -12.7% for the first, -0.829% for the second.

First: Cc1ccc2nc(N3C(=O)C(O)=C(C(=O)c4ccco4)C3c3cccc(O)c3)sc2c1 (stereo not given)
Second: O=C(C1=C(O)C(=O)N(c2ncccn2)C1c1cccs1)c1ccco1 (stereo not given)
The inhibition of the first is higher: 71.5% for the first, 21.9% for the second.

First: Cn1c(N)c(C(=O)COC(=O)c2cccc(S(=O)(=O)N3CCOCC3)c2)c(=O)n(C)c1=O
Second: Cc1csc2nc(O)c(C(=O)NCCN3CCOCC3)c(=O)n12
The inhibition of the first is lower: -2.97% for the first, 7.69% for the second.

Compared with Nc1ccccc1Sc1cc(Cl)nnc1Cl, CCOC(=O)c1cc(Sc2ccccc2N)cc(C(=O)OCC)n1 is lower in inhibition: 1.19% for the first, -11.9% for the second.

Going from CCC(C)N(C(=O)COC(=O)c1nc(Cl)ccc1Cl)C1CCS(=O)(=O)C1 (stereo not given) to CC(C)N(C(=O)CN1CCN(S(=O)(=O)c2ccc(Br)s2)CC1)C(C)C, the inhibition falls from 0.398% to -3.29%.

Compared with O=C(NC(CC(=O)N1CCN(c2ccccc2)CC1)c1ccccc1)c1ccccc1Cl (stereo not given), C/C(=C/c1ccccc1)C(=O)N1CCN(c2ccccc2)CC1 is higher in inhibition: 22.4% for the first, 44% for the second.

Compared with CC(=O)c1ccc(N2CCN(C(=O)CCc3ccccc3)CC2)cc1, O=C(CCSc1ccccc1)N1CCN(c2ccccc2F)CC1 is lower in inhibition: 16.1% for the first, -13.1% for the second.

Going from Cc1nc2ncnn2c(C)c1CCC(=O)N1CCN(C(=O)c2ccco2)CC1 to O=C(Nc1ccccc1Cl)Nn1cnnc1, the inhibition falls from 0.394% to -11.5%.

In the case of Cn1c(=O)[nH]c(=O)c2c1[nH]c(=S)n2Cc1ccccc1, the inhibition is reported as 86.9% (active).
With Cc1cc(NC(=O)COC(=O)COc2ccc(Cl)cc2C)c([N+](=O)[O-])cc1C the inhibition was 89.5% (active).
C=CCNC(=S)N1CCc2[nH]c3ccccc3c2C1 was tested, and the inhibition was 98.3% (active).
For CCOc1ccc(-c2n[nH]c(=S)n2/N=C/c2cc3c(cc2[N+](=O)[O-])OCO3)cc1, the inhibition was 84.2% (active).
For CN(C)c1ccc(/C=N/Nc2cc(N3CCOCC3)nc(N3CCOCC3)n2)cc1, the inhibition was 98.8% (active).
For COc1ccc2cc(CCl)c(Cl)nc2c1, the inhibition was 98% (active).
With C=CCSc1nnc(N2C(=O)C(O)=C(C(=O)c3ccco3)C2c2ccc(F)cc2)s1 (stereo not given) the inhibition was 98% (active).
Cc1nn(C)c(C)c1Sc1ccccc1N was tested, and the inhibition was 99.2% (active).
In the case of CC(CC(=O)N1CCN(c2ccccc2)CC1)c1ccccc1 (stereo not given), the inhibition is reported as 98.4% (active).
In the case of O=C(CCc1ccccc1F)N1CCN(c2ccccc2)CC1, the inhibition is reported as 88% (active).
For Cc1nc2nc(C)c(CCC(=O)N3CCN(c4ccccc4)CC3)c(C)n2n1, the inhibition was 92.8% (active).
With O=C(Nc1ccccc1Cl)/C(Cl)=C(\Cl)S(=O)c1ccccc1 (stereo not given) the inhibition was 97.6% (active).
